For 8 compounds, outcome, Potency and activity, negative = inhibition results are on record in PubChem BioAssay (NCATS).

Unmarked numbers belong to inactive results. Results filed as inconclusive are left out. Active and inactive are the calls of the source. Unless noted, calls follow the shape of the dose curve; as a rule, active = well fitted curve in the direction sought with a large enough effect; inconclusive = small, poorly fitted or top-dose-only effect, or another doubt; inactive = no such curve, though single readings can be large; an effect the other way counts as inactive or inconclusive.

The nature of assay [1]: AP1 Signaling Pathway (AID 357; active = well fitted curve in either direction with a large enough effect, not every such curve was filed as active;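 also: ME-180 reporter cells stimulated with EGF at its EC50 level; % is scaled to controls: 0 for no effect and ±100 for the full control effect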). Put shortly: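 A ratiometric CCF4 readout (405 nm excitation; 460 and 530 nm emission) quantified AP-1-driven beta-lactamase in ME-180 cells after 5 h with compound and EC50 EGF; AC50 values were derived for activators and inhibitors.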
The nature of assay [2]: qHTS for differential inhibitors of proliferation of Plasmodium falciparum line 7G8 (AID 1815).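 Also: parasite growth measured after three days of incubation.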 Also: potency is read from the fitted curve at half-maximal effect. For orientation: Quantitative high-throughput screening tests each substance at several concentrations.
A short description of assay [3]: qHTS for differential inhibitors of proliferation of Plasmodium falciparum line GB4 (AID 1816).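 Also: parasite growth measured after 72 h incubation.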 Also: potency is read from the fitted curve at half-maximal effect. To be noted: Potency: Plasmodium falciparum GB4 proliferation inhibition.
The nature of assay [4]: qHTS for differential inhibitors of proliferation of Plasmodium falciparum line 3D7 (AID 1876). Also: potency is read from the fitted curve at half-maximal effect.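 As to activity, negative = inhibition: parasite growth measured after three days of culture; 0% = vehicle wells and -100% = reference inhibitor wells.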
Assay [5] is described as follows: qHTS for differential inhibitors of proliferation of Plasmodium falciparum line Dd2 (AID 1882). Also: nearly all actives have a fitted effect of over 65% in size. Also: potency is read from the fitted curve at half-maximal effect. To be noted: Potency: Plasmodium falciparum Dd2 proliferation inhibition. The essentials: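 RBC culture, 0.3% parasitemia / 2.5% Hct final; cpd added by pin tool in DMSO; 72 h, 37 C, 5% CO2; lysis buffer + SYBR Green I, o/n RT dark; FI 485/535; norm. to artemisinin 0.29 uM and DMSO.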

Assay [6] can be described thus: qHTS for differential inhibitors of proliferation of Plasmodium falciparum line W2 (AID 1883).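 Also: parasites grown with compound for 72 h before lysis and staining.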 Also: potency is read from the fitted curve at half-maximal effect. The following applies: Potency: Plasmodium falciparum W2 proliferation inhibition.
Assay [7] in a line: qHTS for differential inhibitors of proliferation of Plasmodium falciparum line HB3 (AID 1886).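 Also: parasites grown with compound for 72 h before SYBR Green readout.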 Also: potency is read from the fitted curve at half-maximal effect. To be noted: Potency: Plasmodium falciparum HB3 proliferation inhibition.
Assay [8] is described as follows: qHTS Assay for Modulators of Human Peripheral Myelin Protein 22 (PMP22) Expression/Activity (AID 1967; active = well fitted curve in the direction sought with a large enough effect in the signal ratio; the % refers to the signal ratio;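 also: 0% = untreated cells and 100% end not stated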). The essentials:
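Engineered MSC80 cells, Pmp22-promoter green and EF-alpha red luciferase reporters; 24h compound treatment at 37 °C. Concentration-response fits on green, red and ratio signals, each overlap-corrected, with %Activity normalized to untreated wells.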

The target of assay [9] is RecQ-like DNA helicase BLM (Homo sapiens) (UniProt P54132). As to the kind of experiment: qHTS Validation Assay for Inhibitors of Bloom's syndrome helicase (BLM) (AID 2364).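 Also: plate controls were DMSO vehicle for no effect and enzyme-free control for full effect.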 Put shortly: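 BLM 50 nM in 25 mM Tris-HCl pH 8.0, 5 mM NaCl, 2 mM MgCl2, 1 mM DTT, 0.01% Tween-20, 2.5 ug/ml poly(dI-dC); 15 min cpd preinc, RT. Start: 200 nM forked DNA + 2 mM ATP (final). TAMRA read, 2 reads 2 h apart.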

The nature of assay [10]: Quantitative high throughput screen for delayed death inhibitors of the malarial parasite plastid, 48 hour incubation (AID 488752). Also: nearly all actives have a fitted effect of over 65% in size. Also: potency is read from the fitted curve at half-maximal effect. Put shortly: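 Luciferase-expressing P. falciparum in RBCs, 2% Hct, 0.1% parasitemia final; RPMI 1640 + 0.5% Albumax; 48 h, 37 C, 5% CO2; luminescence readout, signal drop = growth inhibition.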
Assay [11] has as its target Voltage-gated inwardly rectifying potassium channel KCNH2 (Homo sapiens) (UniProt Q12809). As to the kind of experiment: qHTS Assay for Small Molecule Inhibitors of the Human hERG Channel Activity (AID 588834).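 Also: lower thallium flux fluorescence means stronger hERG block; nearly all actives have a fitted effect of over 50% in size.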 Also: potency is read from the fitted curve at half-maximal effect. The essentials: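 Homogeneous FluxOR thallium flux assay using hERG-expressing U2OS cells (BacMam). Compound treatment about 10 minutes preceded stimulation; reduced fluorescence taken as channel block.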

Assay [12] concerns the target Ubiquitin carboxyl-terminal hydrolase 1 (Homo sapiens) (UniProt O94782). As to the kind of experiment: Inhibitors of USP1/UAF1: Pilot qHTS (AID 504865).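 Also: rhodamine fluorescence freed from ubiquitin-rhodamine substrate followed over time; top concentration of the series differs between compounds; % is scaled to controls: 0 for no effect and ±100 for the full control effect; nearly all actives have a fitted effect of over 35% in size.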 The essentials:
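Enzyme-free wells gave the negative control, while test wells held 1nM USP1/UAF1 preincubated with compound for 15 min at room temperature. Ub-Rho at 150nM final started the reaction, and fluorescence at 480/540 nm was recorded kinetically.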

For assay [13], the target named is Luciferin 4-monooxygenase (Photinus pyralis) (UniProt P08659). Briefly: Biochemical firefly luciferase enzyme assay for NPC (AID 624030).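 Also: purified P. pyralis luciferase at 10 nM with luciferin and ATP substrate; 0% = DMSO and -100% = full luciferase inhibition by PTC124 control; nearly all actives have a fitted effect of over 70% in size.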 Put shortly:
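Counter-screen for direct inhibition of the luciferase enzyme by approved-drug library compounds, run at 10 nM enzyme in 50 mM Tris acetate (final). Luminescence was read within 5 min of enzyme-buffer addition and normalized to PTC124 versus DMSO (0%).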

A short description of assay [14]: qHTS profiling for inhibitors of Plasmodium falciparum proliferation (AID 504749).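 Also: 0% = DMSO vehicle and full inhibition = artemisinin control; nearly all actives have a fitted effect of over 60% in size.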 The following applies: P. falciparum in erythrocytes, SYBR Green DNA, 72 h, at 28.7 µM (top of the series). Put shortly:
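Fluorescence of SYBR Green-bound parasite DNA, read at 485/535 nm, served as the growth measure. Infected erythrocytes were cultured with compound 72 h; artemisinin (0.29 uM) and DMSO wells defined the normalization range.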

For assay [15], the target named is Guanine nucleotide-binding protein G(i) subunit alpha-1 (Homo sapiens) (UniProt P63096). Briefly: qHTS Assay for Inhibitors of RGS12 GoLoco Motif Activity (Green Fluorophore) (AID 879).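 Also: 0% = labeled peptide with Gαi1 and full inhibition = labeled peptide alone without protein; negative values mean loss of peptide binding seen as reduced polarization.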 Put shortly: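 A drop in FITC polarization marked displacement of the FITC-tagged RGS12 GoLoco peptide (10 nM) from Gαi1 (50 nM). Compounds were incubated 10 min at room temperature in Tris pH 7.5 buffer containing 150 mM NaCl, 0.1 mM GDP and 0.05% NP40; unlabeled peptide titration served as control.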

The target of assay [16] is Pyruvate kinase (Leishmania mexicana) (UniProt Q27686). Briefly: qHTS Validation Assay for Inhibitors of Leishmania Mexicana Pyruvate Kinase (AID 945).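 Also: 0% = DMSO only neutral control wells.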 The essentials:
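Eight-point qHTS titrations in triplicate, data normalized to DMSO neutral control. Reaction: 0.2 nM LmPYK E451W mutant, 0.5 mM PEP, 0.1 mM ADP, 7 mM MgCl2, pH 7.2, one hour at room temperature; luminescent ATP detection.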

Assay [17] has as its target Pyruvate kinase PKM (Homo sapiens) (UniProt P14618). As to the kind of experiment: qHTS Assay for Activators of Human Muscle Pyruvate Kinase (AID 954; active = well fitted curve in the direction sought with a large enough effect, not every such curve was filed as active;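 also: 0% = uninhibited enzyme and -100% = no enzyme or full thiadiazolimine inhibition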). The essentials: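 ATP production by PKM2 detected via luciferase luminescence after 1 h room-temperature reaction (0.1 nM enzyme, PEP at Km 0.5 mM, ADP 0.1 mM, pH 7.2 imidazole buffer). Inhibition scaled to no-enzyme control; activation referenced to 0.3 nM enzyme wells.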

Assay [18] can be described thus: VSVG counterscreen qHTS to identify inhibitors of SARS-CoV-2 cell entry (AID 1645847; calls by dose curve; also: potency is read from the fitted curve at half-maximal effect; nearly all actives have a fitted effect of over 65% in size). The essentials: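 Entry of VSV-G pseudotyped particles into human ACE2-expressing HEK293 cells was measured by luciferase luminescence 48 h after infection, with compound added 1 h beforehand.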
On the technique in general: A counterscreen serves to expose hits that act by an unwanted route or on another target.

The target in assay [19] is Phospholipid hydroperoxide glutathione peroxidase GPX4 (Homo sapiens) (UniProt P36969). As to the kind of experiment: Primary qHTS Assay for Inhibitors of Recombinant Selenoprotein Glutathione Peroxidase 4 (GPX4) (AID 1845192). Also: % is scaled to controls: 0 for no effect and ±100 for the full control effect; nearly all actives have a fitted effect of over 65% in size. The essentials:
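qHTS, GR-coupled: GPX4 200 nM + cpd 30 min RT → GSH 1 mM, NADPH 0.5 mM, GR 100 nM → CHP 0.5 mM start; fluor 340/450 at t0 and t15 min; no-enzyme wells as control.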

Voltage-gated inwardly rectifying potassium channel KCNH2 (Homo sapiens), sequence (Q12809 whole entry, looked up): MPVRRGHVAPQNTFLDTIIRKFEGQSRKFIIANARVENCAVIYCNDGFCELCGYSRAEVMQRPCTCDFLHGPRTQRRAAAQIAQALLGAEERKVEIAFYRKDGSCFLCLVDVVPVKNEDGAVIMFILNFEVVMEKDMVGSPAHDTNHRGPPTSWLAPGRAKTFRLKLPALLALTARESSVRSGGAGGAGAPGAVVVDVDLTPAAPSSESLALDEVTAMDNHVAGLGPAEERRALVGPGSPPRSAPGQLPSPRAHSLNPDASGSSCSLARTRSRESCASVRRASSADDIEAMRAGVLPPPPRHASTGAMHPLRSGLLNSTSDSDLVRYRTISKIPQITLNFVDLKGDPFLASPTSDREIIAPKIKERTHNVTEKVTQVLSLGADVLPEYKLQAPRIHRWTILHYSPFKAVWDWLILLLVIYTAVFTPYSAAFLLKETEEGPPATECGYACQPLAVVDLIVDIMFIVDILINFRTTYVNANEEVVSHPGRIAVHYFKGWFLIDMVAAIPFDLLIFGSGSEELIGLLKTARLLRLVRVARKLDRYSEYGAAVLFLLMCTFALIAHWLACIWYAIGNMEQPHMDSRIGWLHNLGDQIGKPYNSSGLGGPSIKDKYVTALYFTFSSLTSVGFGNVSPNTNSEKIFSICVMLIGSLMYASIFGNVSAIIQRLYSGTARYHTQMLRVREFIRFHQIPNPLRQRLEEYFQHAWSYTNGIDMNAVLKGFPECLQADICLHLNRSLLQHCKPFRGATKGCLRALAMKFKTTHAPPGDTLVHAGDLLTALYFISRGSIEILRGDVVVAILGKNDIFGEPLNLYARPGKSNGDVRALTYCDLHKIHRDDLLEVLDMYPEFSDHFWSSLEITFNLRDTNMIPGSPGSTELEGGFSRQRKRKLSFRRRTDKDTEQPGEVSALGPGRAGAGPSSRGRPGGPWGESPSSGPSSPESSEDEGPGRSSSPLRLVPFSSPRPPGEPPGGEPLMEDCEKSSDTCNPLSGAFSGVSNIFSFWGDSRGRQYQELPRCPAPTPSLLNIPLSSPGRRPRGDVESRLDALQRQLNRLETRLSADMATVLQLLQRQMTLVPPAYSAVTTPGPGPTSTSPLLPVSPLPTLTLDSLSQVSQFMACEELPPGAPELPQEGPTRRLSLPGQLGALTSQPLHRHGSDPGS
RecQ-like DNA helicase BLM (Homo sapiens), sequence (P54132 whole entry, looked up): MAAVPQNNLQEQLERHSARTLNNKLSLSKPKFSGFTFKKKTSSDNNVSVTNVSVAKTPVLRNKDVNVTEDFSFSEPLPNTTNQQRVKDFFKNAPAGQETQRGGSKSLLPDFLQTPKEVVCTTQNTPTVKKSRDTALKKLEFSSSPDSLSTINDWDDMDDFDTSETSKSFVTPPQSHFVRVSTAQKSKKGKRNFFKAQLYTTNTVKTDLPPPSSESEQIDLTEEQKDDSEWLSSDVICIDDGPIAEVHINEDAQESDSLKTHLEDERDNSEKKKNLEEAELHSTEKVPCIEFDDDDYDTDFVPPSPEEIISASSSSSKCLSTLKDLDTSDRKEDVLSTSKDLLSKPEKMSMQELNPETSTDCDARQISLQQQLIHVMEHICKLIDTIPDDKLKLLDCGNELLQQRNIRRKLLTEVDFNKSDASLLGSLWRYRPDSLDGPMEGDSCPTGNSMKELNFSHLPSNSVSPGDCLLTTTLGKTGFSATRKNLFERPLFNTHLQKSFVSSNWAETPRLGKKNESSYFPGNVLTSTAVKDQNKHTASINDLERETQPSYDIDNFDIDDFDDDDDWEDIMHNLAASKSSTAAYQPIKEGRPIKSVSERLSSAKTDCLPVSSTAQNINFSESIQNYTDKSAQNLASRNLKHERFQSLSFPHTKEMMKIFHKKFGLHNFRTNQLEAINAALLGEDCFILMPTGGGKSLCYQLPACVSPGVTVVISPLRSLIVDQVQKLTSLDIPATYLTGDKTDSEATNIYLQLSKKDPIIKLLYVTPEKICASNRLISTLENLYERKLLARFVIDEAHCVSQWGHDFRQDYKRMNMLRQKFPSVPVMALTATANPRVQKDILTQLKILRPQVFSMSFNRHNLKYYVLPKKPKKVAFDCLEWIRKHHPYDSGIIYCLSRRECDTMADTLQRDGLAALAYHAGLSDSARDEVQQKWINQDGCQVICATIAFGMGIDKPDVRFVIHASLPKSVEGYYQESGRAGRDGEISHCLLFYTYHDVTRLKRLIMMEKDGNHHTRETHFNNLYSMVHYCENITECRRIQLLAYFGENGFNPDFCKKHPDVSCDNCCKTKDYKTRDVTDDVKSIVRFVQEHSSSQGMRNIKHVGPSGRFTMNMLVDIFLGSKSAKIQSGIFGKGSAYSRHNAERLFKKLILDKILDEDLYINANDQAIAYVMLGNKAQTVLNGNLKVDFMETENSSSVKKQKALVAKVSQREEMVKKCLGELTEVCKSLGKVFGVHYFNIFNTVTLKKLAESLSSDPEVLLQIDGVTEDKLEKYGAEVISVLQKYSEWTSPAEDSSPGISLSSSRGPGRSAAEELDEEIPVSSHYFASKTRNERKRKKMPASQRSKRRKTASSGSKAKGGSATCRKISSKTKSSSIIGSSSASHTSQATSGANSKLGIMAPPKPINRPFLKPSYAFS
Pyruvate kinase PKM (Homo sapiens), sequence (P14618 whole entry, looked up): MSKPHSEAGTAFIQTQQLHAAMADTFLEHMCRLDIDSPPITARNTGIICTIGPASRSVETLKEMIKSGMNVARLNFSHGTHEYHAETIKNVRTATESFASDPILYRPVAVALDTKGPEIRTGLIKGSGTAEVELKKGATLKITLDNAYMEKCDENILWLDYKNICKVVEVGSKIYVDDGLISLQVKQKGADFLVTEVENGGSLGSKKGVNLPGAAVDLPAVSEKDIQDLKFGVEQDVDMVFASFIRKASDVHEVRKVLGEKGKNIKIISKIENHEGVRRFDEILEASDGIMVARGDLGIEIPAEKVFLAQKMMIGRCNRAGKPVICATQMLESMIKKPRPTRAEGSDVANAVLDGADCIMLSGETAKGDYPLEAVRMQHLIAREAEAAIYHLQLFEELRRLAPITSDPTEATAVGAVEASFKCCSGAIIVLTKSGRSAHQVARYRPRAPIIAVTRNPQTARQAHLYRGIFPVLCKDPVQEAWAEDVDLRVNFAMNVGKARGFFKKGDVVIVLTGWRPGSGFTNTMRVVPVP
Ubiquitin carboxyl-terminal hydrolase 1 (Homo sapiens), sequence (O94782 whole entry, looked up): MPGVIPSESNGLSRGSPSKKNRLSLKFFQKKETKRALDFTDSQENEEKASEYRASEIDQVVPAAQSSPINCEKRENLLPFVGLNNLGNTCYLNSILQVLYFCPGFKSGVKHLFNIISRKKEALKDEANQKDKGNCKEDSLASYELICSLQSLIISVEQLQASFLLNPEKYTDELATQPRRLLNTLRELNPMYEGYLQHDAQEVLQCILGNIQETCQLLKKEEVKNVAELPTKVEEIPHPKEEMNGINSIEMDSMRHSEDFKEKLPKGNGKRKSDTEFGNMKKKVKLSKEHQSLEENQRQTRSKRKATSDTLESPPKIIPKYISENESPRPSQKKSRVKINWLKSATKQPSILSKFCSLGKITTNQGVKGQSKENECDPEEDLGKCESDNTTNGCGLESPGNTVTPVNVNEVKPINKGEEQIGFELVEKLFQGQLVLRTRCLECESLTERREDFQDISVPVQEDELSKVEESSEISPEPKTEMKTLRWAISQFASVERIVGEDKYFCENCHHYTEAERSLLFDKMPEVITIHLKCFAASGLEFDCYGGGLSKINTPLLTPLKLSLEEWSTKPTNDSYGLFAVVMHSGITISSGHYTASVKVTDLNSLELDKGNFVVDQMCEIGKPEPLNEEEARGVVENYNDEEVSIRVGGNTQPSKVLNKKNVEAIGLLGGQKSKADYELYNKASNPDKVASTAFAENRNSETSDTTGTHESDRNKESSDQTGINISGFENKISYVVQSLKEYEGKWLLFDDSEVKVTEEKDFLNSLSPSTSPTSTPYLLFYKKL
Pyruvate kinase (Leishmania mexicana), sequence (Q27686 2-499 E452W): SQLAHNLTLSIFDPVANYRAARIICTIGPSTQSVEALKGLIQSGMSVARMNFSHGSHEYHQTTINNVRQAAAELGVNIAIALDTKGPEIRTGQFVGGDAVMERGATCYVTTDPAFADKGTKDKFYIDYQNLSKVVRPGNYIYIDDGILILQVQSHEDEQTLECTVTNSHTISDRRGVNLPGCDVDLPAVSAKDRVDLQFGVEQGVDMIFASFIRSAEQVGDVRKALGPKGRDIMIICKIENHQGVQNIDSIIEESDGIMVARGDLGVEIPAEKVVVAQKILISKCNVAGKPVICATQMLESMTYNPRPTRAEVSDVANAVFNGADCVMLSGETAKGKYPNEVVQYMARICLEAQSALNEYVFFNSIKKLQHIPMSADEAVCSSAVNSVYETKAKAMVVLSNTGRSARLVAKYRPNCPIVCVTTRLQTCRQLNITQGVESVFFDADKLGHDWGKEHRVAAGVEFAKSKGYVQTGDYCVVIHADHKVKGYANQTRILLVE
Luciferin 4-monooxygenase (Photinus pyralis), sequence (P08659 whole entry, looked up): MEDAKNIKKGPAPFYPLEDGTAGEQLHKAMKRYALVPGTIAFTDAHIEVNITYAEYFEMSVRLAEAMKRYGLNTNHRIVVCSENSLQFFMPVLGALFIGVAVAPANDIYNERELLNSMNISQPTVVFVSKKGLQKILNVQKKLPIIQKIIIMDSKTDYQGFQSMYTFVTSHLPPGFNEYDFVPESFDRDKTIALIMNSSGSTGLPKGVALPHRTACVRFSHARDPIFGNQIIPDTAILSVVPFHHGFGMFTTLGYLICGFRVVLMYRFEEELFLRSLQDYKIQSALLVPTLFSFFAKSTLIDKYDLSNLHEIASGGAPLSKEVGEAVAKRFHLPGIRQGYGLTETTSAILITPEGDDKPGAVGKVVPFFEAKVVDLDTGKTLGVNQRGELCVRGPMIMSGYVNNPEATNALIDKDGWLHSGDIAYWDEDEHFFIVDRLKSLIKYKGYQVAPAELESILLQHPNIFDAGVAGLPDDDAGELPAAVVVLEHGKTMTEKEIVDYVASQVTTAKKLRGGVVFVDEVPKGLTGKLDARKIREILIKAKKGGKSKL

For the compound `C#CCN(C)C(C)Cc1ccccc1` (centres undefined), the compound was classed as inactive in assay [1], in assay [8] and in [9]. Besides, the Potency result in assay [2], in [3], in [4], in [5], in assay [6] and in assay [7] was “inactive” throughout. Moreover, the Potency entry in assay [10] and in assay [11] was “inactive” throughout.
For `CCCN1CCC[C@@H]2Cc3n[nH]cc3C[C@H]21`, the Potency result in [3], in assay [4], in assay [5], in assay [7] and in [10] was “inactive” in each case. Also, the result in [8] was inactive.
For `CCCN(CCC)[C@@H]1CCc2c(F)ccc(O)c2C1`, the Potency in assay [2] is 1120 nM (active); in [3], 355 nM (active); in assay [4], 1580 nM (active); in assay [5] it was 1410 nM (active); in assay [6], 891 nM (active); in [7], 1410 nM (active). Besides, in assay [10], the Potency was 2620 nM (active). Moreover, in [9], the call was inactive. For the same compound, the Potency result in assay [11] is “inactive”.
Regarding `CC(C)(O)C1C2OC(=O)C1[C@]1(O)C[C@H]3O[C@]34C(=O)O[C@H]2[C@]14C` (some centres undefined) (tested in a mixture with another compound), the Potency result in assay [2], in [3], in assay [4], in assay [5], in assay [6] and in assay [7] was “inactive” each time. Moreover, the Potency entry in assay [10], in [12] and in assay [13] was “inactive” in each case. For the same compound, the activity, negative = inhibition in assay [14] (parasite line A) is 14%; in assay [14] (parasite line B), -0.69%.
Take `Nc1ncnc2c1ncn2[C@@H]1O[C@H](COP(=O)(O)CP(=O)(O)OP(=O)(O)O)[C@H](O)[C@H]1O`: the Potency result in assay [2], in assay [3], in assay [4], in [5], in assay [6] and in [7] was “inactive” in each case. Also, the Potency entry in assay [10] and in [11] was “inactive” throughout. Also, the call in assay [8] was inactive.
As to `CCCCN1C2CCC1CC(OC(c1ccc(F)cc1)c1ccc(F)cc1)C2` (centres undefined), the result in assay [15] and in assay [17] was inactive. Moreover, the Potency entry in assay [16] is “inactive”. The Potency in [2] was 2000 nM (active); in [3] it was 1580 nM (active); in assay [4] it was 891 nM (active); in [5], 3980 nM (active); in assay [6], 631 nM (active); in [7] it was 1000 nM (active). Further, the results for the Potency in assay [10] and in assay [11] were 7380 nM (active) and 89.1 nM (active), respectively.
With `C[N+]1(C)C2CC(OC(=O)C(CO)c3ccccc3)CC1C1OC12` (centres undefined), the Potency entry in assay [2], in assay [3], in assay [4], in assay [5], in assay [6] and in [7] was “inactive” each time. For the same compound, the Potency entry in assay [10] and in [11] was “inactive” in each case. Moreover, the compound was classed as inactive in assay [8] and in assay [9].
With `C/C1=C/C[C@@H](/C(C)=C/c2csc(C)n2)OC(=O)C[C@H](O)C(C)(C)C(=O)[C@H](C)[C@@H](O)[C@@H](C)CCC1`, in assay [18], the Potency is 60.7 nM (active). Further, the Potency result in [19] is “inactive”.
